Results: PubChem BioAssay AID1578 (Sanford-Burnham Center for Chemical Genomics, 2009)
In all, about 290,000 compounds went through this assay and about 3,000 (1%) were called active. Shown is part of a subset that was picked to be rich in actives. Unmarked numbers belong to inactive results. Rule as the data show it: active = inhibition mostly above about 36% (no sharp cut-off); inactive = mostly below about 34%.

test: inhibition of NOD1-driven NF-kB reporter – cell-based, luminescence, uHTS, primary screen (AID 1578); settings: NOD1-driven NF-kB luciferase reporter cells, at 4 µM, active compounds read high;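 also: HEK-293T reporter cells stimulated with the NOD1 agonist gamma-tri-DAP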

In order of rising inhibition:
1. Cc1cc(NC(=O)c2cccnc2)ccc1NC(=O)c1ccco1  -65.2%
2. Cc1nc2cc(-c3ccccc3)[nH]n2c(=O)c1C  -59.1%
3. Cc1cc(NC(=O)OC2CCCCC2)ccc1[N+](=O)[O-]  -54.1%
4. O=C(O)CCCn1cc(NC(=O)c2c(F)cccc2F)cn1  -50.2%
5. CN(Cc1nc2ccccc2[nH]1)Cc1nc(CC2CC2)no1  -48.9%
6. CCCN(CCC)c1ncnc2c1cnn2-c1ccc(OC)cc1  -46.4%
7. CN1C/C(=C/c2ccsc2)C(=O)/C(=C/c2ccsc2)C1  -44.5%
8. Cc1ccc2cccc(N)c2n1  -43.8%
9. Cc1ccc(C(c2nnnn2CS(=O)(=O)c2ccc(C)cc2)N2CCN(c3ncccn3)CC2)cc1 (stereo not drawn)  -41.2%
10. Cc1cc(NC(=O)c2cc3ncc(Br)cn3n2)no1  -40.8%
11. COCCNC(=S)NNC(=O)CSCc1ccc(Cl)cc1Cl  -40.2%
12. COc1ccc(-c2csc(/C(C#N)=C\c3cccc([N+](=O)[O-])c3)n2)cc1  -40.1%
13. CCc1ccc(NC(=O)c2cc(CC(C)C)on2)cc1  -39.3%
14. CCC(C)C(NC(=O)C(CC(C)C)NC(=O)C(CO)NC(=O)C1CCC(=O)N1)C(=O)OC (stereo not drawn)  -36%
15. Cc1ccc(NC(=O)C2C3C=CC4(O3)C2C(=O)N(CCCN2CCOCC2)C4C(=O)NC2CCCCC2)cc1Cl (stereo not drawn)  -35.1%
16. COC(Cn1c(-c2cccc(S(=O)(=O)N(C)C)c2)n[nH]c1=S)OC  -34.1%
17. CC(NC(=O)c1ccc2nc[nH]c2c1)c1ccccc1 (stereo not drawn)  -33.6%
18. Cn1nnnc1SCC(=O)N1CCN(C(=O)c2ccco2)CC1  -32.2%
19. COc1ccc(C(=O)ON=C2CCN(C)CC2)cc1  -31.9%
20. O=C(O)c1ccc(Oc2c(C(F)(F)F)oc3cc(O)ccc3c2=O)cc1  -31.7%
21. O=C(O)Cc1ccc(NC(=O)Cc2ccc3ccccc3c2)cc1  -30.6%
22. COc1ccc(-n2ncc3c(N4CCC(C(N)=O)CC4)ncnc32)cc1  -30%
23. O=C(NCc1ccccn1)c1nc(Cn2cc([N+](=O)[O-])cn2)no1  -23.2%
24. CN(C)c1cccc(C(=O)NNC(=S)NC2CCCC2)c1  -23.1%
25. CN1C(=O)c2cccc(NC(=O)CCc3ccccc3)c2C1=O  -23%
26. COc1ccccc1N(C)S(=O)(=O)c1ccc(Cl)c(C(=O)NCCCN2CCOCC2)c1  -22.8%
27. O=C(O)c1ccc(Cl)cc1NC(=O)C1CCCO1 (stereo not drawn)  -22%
28. CCOC(=O)C1=C(C)NC(=O)NC1c1cc2c(cc1Br)OCO2 (stereo not drawn)  -20.8%
29. Cc1ccc(SCC(=O)N2N=CCC2c2ccccc2)cc1 (stereo not drawn)  -19.9%
30. COc1ccc(-c2csc(/C(C#N)=C\c3ccc(OC)c([N+](=O)[O-])c3)n2)cc1  -19.7%
31. O=C(NC1CCSc2ccccc21)c1cccc(Cl)c1 (stereo not drawn)  -18.6%
32. O=C(c1ccc(F)cc1)N1CCN(c2ccc([N+](=O)[O-])c(N3CCOCC3)c2)CC1  -17.8%
33. CCOC(=O)CC1C(=O)NCCN1C(=O)COc1ccc(C(C)(C)C)cc1 (stereo not drawn)  -17.7%
34. CCOc1ccc(OCC)c(S(=O)(=O)NCc2cccnc2)c1  -17.5%
35. NCCc1nnc(SCC(=O)Nc2ccc(Br)cc2)o1  -15.9%
36. N#C/C(=C\c1ccc([N+](=O)[O-])cc1)c1nc(C2CC2)cs1  -14.9%
37. c1ccc(C2NCCn3cccc32)cc1 (stereo not drawn)  -14.6%
38. CCCC(=O)NCCc1nc2ccccc2n1CCC  -14.2%
39. CN1CCN(c2ncnc3c2cnn3-c2ccc(Cl)cc2)CC1  -13.8%
40. COc1cccc(-n2nnc3c(=O)n(CC(=O)N4CCCCC4)cnc32)c1  -13.7%
41. CN(c1ccccc1)S(=O)(=O)c1ccc(Cl)c(C(=O)Nc2ccc(N3CCOCC3)cc2)c1  -13%
42. CCCCNc1nc2ccccc2n1CC(=O)Nc1ccc2c(c1)OCCO2  -11.5%
43. CCOc1ccc(CNC(=O)CCCC(=O)n2ncc3cc(C)ccc32)cc1  -10.4%
44. CC(C)c1cc(C(=O)O)on1  -10.1%
45. CC(=O)Nc1ccc(S(=O)(=O)NCc2nc(-c3ccccc3)no2)cc1  -7.6%
46. C[C@@H]1C[C@@H]2OC(=O)[C@]3(C)[C@H]2[C@@H](OC3(C)O)[C@]2(C)C(=O)C=C[C@H]12 (stereo partly drawn)  -7.5%
47. COc1ccc(CNC(=O)Cc2cn(C)c3ccccc23)c(OC)c1  -7.1%
48. COc1ccc(-n2ncc3c(N4CCC(C)CC4)ncnc32)cc1  -5.4%
49. CCc1cc(-c2nc(N)ncc2-c2ccc(Br)cc2)c(O)cc1OC  -5.1%
50. COc1ccc(CNC(=O)CN2CCN(c3cccc(C)c3C)CC2)cc1  -3.6%
51. O=C(N/N=C/c1ccc(O)cc1)c1ccc(NC(=O)c2ccccc2Br)cc1  -3.3%
52. Cc1ccc2cccc(OCc3ccccc3)c2n1  -0.7%
53. CCOC(=O)c1c(C)sc2c1N(C(=O)CN(CC)CC)c1cc(Cl)ccc1S2  -0.4%
54. O=c1cc(O)n(-c2ccccc2F)c(=S)[nH]1  0%
55. CCCCNC(=S)Nc1ccc(Cl)cc1  0.1%
56. CC1CCCN(c2ncnc3c2cnn3-c2ccccc2)C1 (stereo not drawn)  0.1%
57. COc1ccc(CNC(=O)CSc2nc3ccc(C)cc3[nH]2)cc1OC  0.6%
58. CC1CC(C)CN(c2ncnc3c2cnn3-c2ccc(Cl)cc2)C1 (stereo not drawn)  1.3%
59. COc1ccc(Oc2c(C(F)(F)F)oc3cc(OCC(=O)O)ccc3c2=O)cc1  4.6%
60. CN1C(=O)c2cccc(NC(=O)Cc3ccccc3)c2C1=O  5.1%
61. Oc1ccc(Cc2ncc(C(F)(F)F)cc2Cl)cc1  5.6%
62. COc1cc(/C=C(/C#N)c2nc(-c3cc4ccccc4oc3=O)cs2)cc([N+](=O)[O-])c1O  6.6%
63. Cc1cc(OC(=O)c2ccccc2)n(CCC#N)n1  6.7%
64. COc1ccccc1N1CCN(c2ccc([N+](=O)[O-])cc2Cl)CC1  7.1%
65. CC(=O)Nc1ccc(NC(=O)c2nc(S(=O)(=O)Cc3cccc(C)c3)ncc2Cl)cc1  8.3%
66. N=c1ccn(Cc2cccc(Cl)c2)cc1  8.9%
67. CC(=O)Nc1ccc(NC(=O)c2nc(S(=O)(=O)Cc3ccccc3)ncc2Cl)cc1  11.7%
68. CCOc1ccc(/C=N/NC(=O)C(=O)N2CCCCCC2)c2ccccc12  12%
69. CCN(CC)CCNC(=O)CS(=O)Cc1nc(-c2ccc(C)cc2)oc1C (stereo not drawn)  13.6%
70. COc1ccc(/C=C2\SC(=S)N(CCC(=O)N3CCCCC3)C2=O)cc1  13.7%
71. O=C(O)CCCNC(=O)c1cncc(O)c1  15.1%
72. C/C(=N\Nc1cc(C(F)(F)F)ccc1Cl)c1ccccc1O  15.7%
73. O=C(NCc1ccc2c(c1)OCO2)c1nc(S(=O)(=O)Cc2ccccc2)ncc1Cl  16.2%
74. CC(C)c1cc(NC(=O)CSc2nnc(-c3ccccc3F)n2C)on1  18.2%
75. CCOC(=O)c1c(C)sc2c1N(C(C)=O)c1cc(Cl)ccc1S2  25.7%
76. Cc1oc(-c2ccccc2Cl)nc1CSCC(=O)N1CCCC1  25.8%
77. Fc1ccc(C2NCCn3cccc32)cc1 (stereo not drawn)  25.8%
78. Cc1cccc(-n2ncc3c(N(C)C4CCCCC4)ncnc32)c1  27.6%
79. N=c1ccn(Cc2ccc(Cl)cc2)cc1  30.5%
80. Cc1oc(-c2ccccc2Cl)nc1CSc1nc2c(c(=O)[nH]1)CCC2  34%
81. Cc1cccc(CS(=O)(=O)c2ncc(Cl)c(C(=O)NCc3ccccc3)n2)c1  34.5%
82. Cc1ccc(NC(=O)c2nc(S(=O)(=O)Cc3ccccc3)ncc2Cl)cc1  34.5%
83. Clc1ccc(-n2ncc3c(N4CCCC4)ncnc32)cc1  39.9%
84. Cc1nnc(NC(=O)c2nc(S(=O)(=O)Cc3ccccc3C)ncc2Cl)s1  41.7%
85. O=C(CSc1nc2ccccc2n1-c1ccccc1)Nc1ncc(Cl)cc1Cl  48.8%
86. CC(C)N1C/C(=C/c2cccnc2)C(=O)/C(=C/c2cccnc2)C1  49.5%
87. Cc1ccc(-n2c(SCC(=O)Nc3ncc(Cl)cc3Cl)nc3ccccc32)cc1  59.3%

For `CC(C)c1cc(NC(=O)CCl)on1`, the inhibition was 41.7% (active).
In the case of `CCC(=O)Nc1cccc2c1C(=O)N(C)C2=O`, the inhibition is reported as 83.2% (active).
For `Cc1cccc(CS(=O)(=O)c2ncc(Cl)c(C(=O)NCc3ccc4c(c3)OCO4)n2)c1`, the inhibition was 70.3% (active).
For `COc1cc(C(=O)NS(=O)(=O)c2ccccc2C)ccc1Cc1cn(C)c2ccc(NC(=O)OC3CCCC3)cc12`, the inhibition was 39.2% (active).
With `N=c1ccn(Cc2ccc(Cl)c(Cl)c2)cc1` the inhibition was 79.2% (active).
In the case of `COc1ccc(C2NCCn3cccc32)cc1` (stereo not drawn), the inhibition is reported as 112% (active).
For `COc1ccc(-n2c(SCC(=O)Nc3ncc(Cl)cc3Cl)nc3ccccc32)cc1`, the inhibition was 58.9% (active).
In the case of `CCOC(=O)c1c(C)sc2c1N(C(=O)CCl)c1cc(Cl)ccc1S2`, the inhibition is reported as 55.3% (active).
For `COc1ccc2c(=O)c(Oc3ccc(C(=O)O)cc3)c(C(F)(F)F)oc2c1`, the inhibition was 47.7% (active).
For `C=C1C(=O)C=C[C@]2(C)C[C@@H]3OC(=O)[C@](C)(O)[C@H]3C[C@@H]12`, the inhibition was 33.2% (active).
For `CC(C)N1C/C(=C/c2ccsc2)C(=O)/C(=C/c2ccsc2)C1`, the inhibition was 80.5% (active).
With `COc1ccc(-c2csc(/C(C#N)=C\c3ccc(O)c([N+](=O)[O-])c3)n2)cc1OC` the inhibition was 78.3% (active).
In the case of `Cc1ccc2ccc3ccc(C)nc3c2n1`, the inhibition is reported as 44.3% (active).
With `CC1CCCN(c2ncnc3c2cnn3-c2ccc(Cl)cc2)C1` (stereo not drawn) the inhibition was 73.3% (active).
In the case of `COc1ccc(-n2ncc3c(N4CCCCC4)ncnc32)cc1`, the inhibition is reported as 87% (active).
With `Clc1ccc(-n2ncc3c(N4CCCCCC4)ncnc32)cc1` the inhibition was 78.4% (active).
